High-throughput results (PubChem)
eLon inh – inhibitors of E. coli Lon protease; purified E. coli Lon protease, fluorescence polarization; inhibition, % at 7.94 µM; 360,000 tested, 0.42% active; in the data active = inhibition above about 13%, passing the limit was not always enough
PAFAH2 FP inh – inhibitors of human PAFAH2; 340,000 tested, 0.99% active; recombinant PAFAH2, FP-rhodamine activity probe, fluorescence polarization; Q99487; inhibition, % at 3.39 µM;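 active = inhibition above the mean over all tested compounds plus 3 SD, cut at about 30% in these data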;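 also: inhibitors block probe labeling of enzyme so polarization drops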
Rin1-Abl PPI inh – inhibitors of human Rin1-Abl protein interaction; TR-FRET Rin1/Abl binding, biochemical; 360,000 tested, 0.4% active; inhibition, % at 7.35 µM; P00519+Q13671; in the data active = inhibition above about 5%, passing the limit was not always enough
pPAFAH FP inh – inhibitors of human plasma PAF acetylhydrolase (pPAFAH); recombinant pPAFAH, FP-rhodamine probe fluorescence polarization; AID 463082; 330,000 tested, 1.5% active; Q13093; inhibition, % at 3.39 µM;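 active = inhibition above the mean inhibition across the screen plus 3 SD, cut at about 25% in these data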;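 also: inhibitors block binding of the rhodamine activity-based probe so polarization drops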
Target sequence (Q13093 whole entry, looked up): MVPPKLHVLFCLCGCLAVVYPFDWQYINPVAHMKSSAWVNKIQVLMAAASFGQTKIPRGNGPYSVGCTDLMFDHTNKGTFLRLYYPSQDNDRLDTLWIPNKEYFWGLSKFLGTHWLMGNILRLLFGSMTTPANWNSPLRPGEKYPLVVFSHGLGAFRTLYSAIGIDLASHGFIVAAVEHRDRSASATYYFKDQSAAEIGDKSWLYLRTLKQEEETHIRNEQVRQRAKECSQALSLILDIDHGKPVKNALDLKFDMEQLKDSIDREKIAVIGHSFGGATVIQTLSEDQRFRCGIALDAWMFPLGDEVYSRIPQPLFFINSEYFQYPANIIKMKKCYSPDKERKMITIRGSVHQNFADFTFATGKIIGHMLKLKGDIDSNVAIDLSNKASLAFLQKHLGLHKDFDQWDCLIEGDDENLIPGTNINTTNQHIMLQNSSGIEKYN
PAFAH1B2 FP inh – PAFAH1B2 (human) inhibition. P68402. recombinant PAFAH1B2, FP-rhodamine activity probe, fluorescence polarization. inhibition, % at 3.39 µM. 340,000 tested, 1.2% active;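 active = inhibition above the mean of all tested compounds plus 3 SD, cut at about 24% in these data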
PAFAH1B3 FP inh – PAFAH1B3 (human) inhibition; inhibition, % at 3.39 µM; recombinant PAFAH1B3, FP-rhodamine probe, fluorescence polarization; AID 492972; Q15102; 340,000 tested, 0.28% active;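 active = inhibition above the screen-wide average of all tested compounds plus 3 SD, cut at about 25% in these data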
Target sequence (Q15102 whole entry, looked up): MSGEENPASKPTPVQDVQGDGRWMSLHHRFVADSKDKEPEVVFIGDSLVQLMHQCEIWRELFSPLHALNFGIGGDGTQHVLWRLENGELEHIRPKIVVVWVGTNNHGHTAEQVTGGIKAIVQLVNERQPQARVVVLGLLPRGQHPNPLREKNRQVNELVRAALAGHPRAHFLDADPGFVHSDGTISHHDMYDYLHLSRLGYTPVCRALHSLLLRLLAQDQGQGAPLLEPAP
PAFAH2 confirm – confirmation of human PAFAH2 inhibitors; inhibition, % at 3.39 µM; 2,300 tested, 65% active; AID 493030; recombinant PAFAH2, FP-rhodamine activity probe, fluorescence polarization; shares compounds with PAFAH2 FP inh;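 active = mean inhibition over three repeats above a set limit taken from the earlier primary screen, cut at about 30% in these data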;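 also: inhibitor blocks binding of rhodamine activity probe so polarization falls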
Each line names hits and unclear results; the compound was inactive in the other large screens (follow-up assays come after a bar, where shown). Hits are enriched below; roughly 3.1% of the tested compounds scored in any of these assays.

O=C(COC(=O)C1=COCCO1)Nc1ccc2c(c1)OCO2	PAFAH2 FP inh 69 | PAFAH2 confirm 52
O=C(COC(=O)c1ccc(O)cc1O)NC1CCCCCC1	PAFAH2 FP inh 46 | PAFAH2 confirm 31
COc1ccc(C(=O)OCC(N)=O)cc1[N+](=O)[O-]	none
Cn1ccnc1SCC(=O)Nc1sccc1C#N	none
CCOC(=O)[C@]12CCCC=C1N(Cc1ccco1)C(=O)[C@H](CC(=O)N1CCSCC1)C2	none (no result: PAFAH2 FP inh, Rin1-Abl PPI inh, pPAFAH FP inh, PAFAH1B2 FP inh, PAFAH1B3 FP inh)
O=C1OC(/C(=C\Nc2cc(Cl)ccc2O)[N+](=O)[O-])c2ccccc21 (configuration not stated)	PAFAH2 FP inh 49 | PAFAH2 confirm 46
CC(c1ccco1)N(C(=O)c1ccccc1NS(=O)(=O)c1cc([N+](=O)[O-])ccc1Cl)c1ccccn1 (configuration not stated)	PAFAH2 FP inh 63 | PAFAH2 confirm 71
COc1ccc(/C=C/C(=O)OCC(=O)NCCCc2ccccc2)cc1OC	PAFAH2 FP inh 52 | PAFAH2 confirm 40
COc1cc(OC)c(C(=O)OCC(=O)NCC2CCCCC2)cc1OC	PAFAH2 FP inh 51 (no result: pPAFAH FP inh) | PAFAH2 confirm 43
CCN(CC)S(=O)(=O)c1cc(C(=O)OCC(=O)Nc2cccc(Br)c2)ccc1F	PAFAH2 FP inh 32 | PAFAH2 confirm inactive
CCn1ncc(Cl)c1C(=O)Nc1ccc2c(c1)CCC2	none
O=C(COC(=O)C1CCCCC1)Nc1cccc(F)c1	PAFAH2 FP inh 89 | PAFAH2 confirm 79
CCS(=O)(=O)c1ccc(O)c(NC(=O)NC2CCCCC2)c1	PAFAH2 FP inh 81 | PAFAH2 confirm 64
COc1ccc(C(=O)OCC(=O)NC2CC2)cc1OC	PAFAH2 FP inh 67 | PAFAH2 confirm 55
O=C(COc1ccc(Cl)cc1)N1CCN(S(=O)(=O)c2ccccc2)CC1	none
CCN(C(=O)CSc1nc2ccccc2n1CC(C)C)c1c(N)n(Cc2ccccc2)c(=O)[nH]c1=O	none (no result: pPAFAH FP inh)
O=C(COc1ccc(S(=O)(=O)N2CCCC2)cc1)N1CCCCC1	none
Cc1cc(NC(=O)CSc2nnc(C)n2-c2ccccc2C)no1	none
NC(=O)Nc1ccc(C(=O)OCC(=O)N2CCc3ccccc3C2)cc1	PAFAH2 FP inh 54 | PAFAH2 confirm 47
COCCCNC(=O)c1ccc2c3c(onc13)-c1ccccc1C2=O	none
COc1ccc(NS(=O)(=O)c2cccc(NC(=O)c3ccc(Cl)nc3)c2)cc1	none
CCN(CC)S(=O)(=O)c1ccc(SCC(=O)c2c(N)n(C3CC3)c(=O)[nH]c2=O)nc1	none (no result: PAFAH2 FP inh, pPAFAH FP inh, PAFAH1B2 FP inh, PAFAH1B3 FP inh)
O=C(Nc1ccc2c(c1)nc1n2CCN(Cc2ccccc2)C1)NC1CCCCC1	none
Oc1c(CNc2ccccc2)cc(COCc2ccccc2)c2cccnc12	none
O=C(Cc1cccs1)N1CCN(S(=O)(=O)c2cc(Cl)ccc2Cl)CC1	none
CC(C)n1c(N2CCN(C(=O)N3CCCCC3)CC2)nc2ccccc21	PAFAH2 FP inh 33 | PAFAH2 confirm inactive
COc1ccc(/C=C/C(=O)Nc2cccc(S(=O)(=O)NC3=NCCCCC3)c2)cc1OC	none
CCOc1ccc(NC(=O)COC(=O)C2CC2C)cc1 (configuration not stated)	PAFAH2 FP inh 60 | PAFAH2 confirm 47
COc1ccc(NS(=O)(=O)c2cc([N+](=O)[O-])ccc2NN=Cc2ccccc2OCC(=O)O)cc1	PAFAH2 FP inh 49 | PAFAH2 confirm inactive
Cc1ccsc1C(=O)N1CCC1(C)C(=O)NCc1cccnc1 (configuration not stated)	none (no result: PAFAH2 FP inh, pPAFAH FP inh, PAFAH1B2 FP inh, PAFAH1B3 FP inh)
COc1ccc(/C=C/C(=O)OCC(=O)NCc2ccco2)c(OC)c1	PAFAH2 FP inh 74 | PAFAH2 confirm 69
O=c1oc(-c2ccc(Br)cc2)nc2ccccc12	PAFAH2 FP inh 76.3 | PAFAH2 confirm 69.8
COc1ccc(N=C2NC(=O)/C(=C/c3ccc(O)c(OC)c3)S2)cc1	none
CCn1c(SCC(=O)NC2CCCC2)nc2c(c1=O)SCC2	none (no result: PAFAH2 FP inh, pPAFAH FP inh, PAFAH1B2 FP inh, PAFAH1B3 FP inh)
Cc1cccnc1NC(=O)Nc1cccc(F)c1	none (no result: PAFAH2 FP inh, pPAFAH FP inh, PAFAH1B2 FP inh, PAFAH1B3 FP inh)
C#CCOc1coc(COC(=O)c2ccccc2)cc1=O	PAFAH2 FP inh 50 | PAFAH2 confirm 30
CCC1CCC/C1=N\NC(=O)c1ccccc1Cl (configuration not stated)	none (no result: PAFAH2 FP inh, PAFAH1B2 FP inh, PAFAH1B3 FP inh)
Cc1ccccc1-c1nc2sc(C)c(C)c2c(=O)o1	PAFAH2 FP inh 68 | PAFAH2 confirm 54
O=c1oc(-c2cccs2)nc2ccccc12	PAFAH2 FP inh 56.3 | PAFAH2 confirm 34.6
Cc1cccc(-c2nc3ccccc3c3nncn23)c1	PAFAH2 FP inh 159 | PAFAH2 confirm inactive
CCN(CC)CCNC(=O)c1ccc(NC2=NC3CS(=O)(=O)CC3S2)cc1 (configuration not stated)	none
O=C(COC(=O)C1=COCCO1)Nc1cc(Cl)c(Cl)cc1Cl	PAFAH2 FP inh 38 | PAFAH2 confirm 33
Cc1ccc(C(=O)OCC(=O)NC2CC2)s1	PAFAH2 FP inh 70 | PAFAH2 confirm 55
COC(=O)c1cc(C(=O)OCC(=O)NC2CCCC2)cc([N+](=O)[O-])c1	none
Cc1ccc(NC(=O)COC(=O)C2CC2C)c(S(=O)(=O)N2CCCCC2)c1 (configuration not stated)	PAFAH2 FP inh 81.8 | PAFAH2 confirm 77.9
COc1ccc(OC)c(/C=C/C(=O)OCC(=O)NCc2ccco2)c1	PAFAH2 FP inh 40 | PAFAH2 confirm inactive
O=C(COC(=O)C1=COCCO1)Nc1c(F)cccc1F	none
Cc1sc2nc(C(C)(C)C)oc(=O)c2c1C	PAFAH2 FP inh 36 | PAFAH2 confirm 40
CC(C)C(Cl)=NOC(=O)Nc1ccc(S(N)(=O)=O)cc1	PAFAH2 FP inh 47 (no result: pPAFAH FP inh) | PAFAH2 confirm 39
CCc1cccc(CC)c1NC(=O)COC(=O)c1ccc(F)c(S(=O)(=O)N(CC)CC)c1	PAFAH2 FP inh 30 | PAFAH2 confirm inactive
CCCc1nnc(NC(=O)CCC(=O)N2CCC(C)CC2)s1	none
CN(c1ccc(C(=O)N2CCN(Cc3ccccc3)CC2)cc1)S(=O)(=O)c1ccc(Cl)cc1	none
CC(=O)Nc1ccc(C(=O)OCc2ccc(Cl)c(Cl)c2)cc1	PAFAH2 FP inh 61 | PAFAH2 confirm 63
CCN(c1cccc(C)c1)S(=O)(=O)c1ccc2c(c1)NC(=O)CCS2	PAFAH2 FP inh 48 | PAFAH2 confirm 35
COc1cc(N)c(Cl)cc1C(=O)OCC(=O)N1CCc2ccccc21	PAFAH2 FP inh 33 | PAFAH2 confirm inactive
O=c1c2c(nc3nc(COc4ccccc4)[nH]n13)CCC2	PAFAH2 FP inh 61 | PAFAH2 confirm 56
O=C1CC(c2ccccc2Oc2cccc(Cl)c2)C(n2cncn2)C(=O)C1C1NCCc2ccccc21 (configuration not stated)	none
N#Cc1ccc(OCC(=O)NCC2COc3ccccc3O2)cc1 (configuration not stated)	none
Cc1ccc(NC(=O)COC(=O)C2=COCCO2)cc1	PAFAH2 FP inh 47 | PAFAH2 confirm 39
